In the library only some 2.7% were active in any assay of this set; here they are far more common.
ANO1 activ = TMEM16A chloride channel activators or potentiators, primary screen, cell-based, HTS; Anoctamin-1 (Mus musculus), Q8BHY3; HEK293 TMEM16A/YFP-H148Q/I152L, iodide quench fluorescence; stronger effect = lower value; B-score at 10 µM; hit rate 0.3% among 340,000;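 active = fluorescence-ratio B-score plate-corrected deviation score at least 3 library SD below zero, with starting fluorescence score within 5 deviations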;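 note: channel opened by trigger with iodide after compound preincubation; score built on the fluorescence ratio of max minus min over baseline; more negative score means more quench and so TMEM16A activation or potentiation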
Target sequence (Q8BHY3 whole entry, looked up): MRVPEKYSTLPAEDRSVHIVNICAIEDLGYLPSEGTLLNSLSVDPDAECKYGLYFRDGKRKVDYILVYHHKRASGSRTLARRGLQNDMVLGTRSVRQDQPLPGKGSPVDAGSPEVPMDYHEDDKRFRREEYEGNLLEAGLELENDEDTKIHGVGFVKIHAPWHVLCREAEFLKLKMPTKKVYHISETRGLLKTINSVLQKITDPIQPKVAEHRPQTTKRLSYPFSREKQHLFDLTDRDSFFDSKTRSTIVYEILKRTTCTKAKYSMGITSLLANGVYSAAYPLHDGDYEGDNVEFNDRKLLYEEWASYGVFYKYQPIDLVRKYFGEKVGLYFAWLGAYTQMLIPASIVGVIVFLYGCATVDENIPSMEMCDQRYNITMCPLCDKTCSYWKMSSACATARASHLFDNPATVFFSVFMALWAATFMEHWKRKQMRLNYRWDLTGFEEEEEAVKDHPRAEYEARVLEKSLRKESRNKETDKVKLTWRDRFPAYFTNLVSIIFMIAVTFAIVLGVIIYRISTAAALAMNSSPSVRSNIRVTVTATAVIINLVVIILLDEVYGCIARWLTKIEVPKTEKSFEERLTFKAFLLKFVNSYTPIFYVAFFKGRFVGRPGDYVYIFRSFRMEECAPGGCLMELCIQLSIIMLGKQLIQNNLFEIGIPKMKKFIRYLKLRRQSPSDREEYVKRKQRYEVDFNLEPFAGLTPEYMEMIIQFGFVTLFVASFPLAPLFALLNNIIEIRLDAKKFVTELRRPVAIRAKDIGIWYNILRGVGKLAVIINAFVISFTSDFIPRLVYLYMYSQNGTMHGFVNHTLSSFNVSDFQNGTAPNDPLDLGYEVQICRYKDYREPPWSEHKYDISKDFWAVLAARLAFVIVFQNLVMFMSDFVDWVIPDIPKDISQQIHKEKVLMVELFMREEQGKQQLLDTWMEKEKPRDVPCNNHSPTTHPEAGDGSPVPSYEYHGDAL
PP1 counter = PP1-alpha phosphatase inhibitors, primary screen, counter-screen for PP5 inhibitor project, biochemical, fluorescence, OMFP substrate, single point. inhibition, % at 6.7 µM. AID 2235, 2010. purified PP1alpha. hit rate 0.9% among 320,000. Serine/threonine-protein phosphatase PP1-alpha catalytic subunit (Homo sapiens), P62136;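 active = inhibition above the mean inhibition of all tested compounds plus 3 SD, computed separately for each screening campaign, cut at about 15% in these data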
FID counter = compounds displacing fluorescent DNA intercalator, primary screen, artefact control for HCV NS3 helicase inhibitor project, biochemical, FID fluorescence. DNA fluorescent intercalator displacement. inhibition, % at 7.9 µM. hit rate 0.17% among 290,000. AID 1845, 2009; in the data active = inhibition above about 37%;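 note: 0% = vehicle and 100% = reference compound; higher means more ethidium bromide displaced from hairpin DNA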
ANO1 block = TMEM16A chloride channel inhibitors, primary screen, cell-based, HTS. Anoctamin-1 (Mus musculus), Q8BHY3. HEK293 TMEM16A/YFP iodide influx fluorescence, ionomycin. hit rate 1.2% among 310,000. normalized B-score (activity score, 25-100; higher = stronger inhibition) at 10 µM. AID 588511, 2011;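 active = ratio plate-corrected score three or more library SD toward inhibition, starting fluorescence score within five deviations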;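 note: score derived from kinetic fluorescence span divided by baseline fluorescence per well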
PP5 inh = PP5 phosphatase inhibitors, primary screen, biochemical, fluorescence | Serine/threonine-protein phosphatase 5 (Homo sapiens), P53041 | purified PP5c, OMFP substrate fluorescence | inhibition, % at 6.7 µM | hit rate 0.18% among 320,000;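 active = inhibition above the campaign's mean inhibition across all tested compounds plus 3 SD, cut at about 9.5% in these data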;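 note: 0% = DMSO only and 100% = 100 µM cantharidin control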
PREPL inh = PREPL enzyme inhibitors, primary screen, biochemical, fluorescence polarization; Prolyl endopeptidase-like (Homo sapiens), Q4J6C6; recombinant PREPL, fluorescence polarization activity-based probe; inhibition, % at 5.96 µM; hit rate 0.68% among 320,000; AID 2751, 2010; in the data active = inhibition above about 43%;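 note: 0% = enzyme with DMSO and 100% = wells lacking enzyme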
TMEM16A reconf = TMEM16A chloride channel inhibitors, confirmation, cell-based, re-confirmation; AID 652189, 2013; hit rate 39% among 2,300; HEK293 TMEM16A/YFP-H148Q, iodide quench fluorescence; ionomycin added to raise cell calcium; inhibition, % at 10 µM; shares compounds with ANO1 block;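 active = mean duplicate percent inhibition, scaled so buffer wells are 0 and the reference blocker 100, over three buffer SD above buffer mean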
HEK293 Ca mobil = calcium mobilization in TMEM16A/YFP HEK293 cells, confirmation, counter-screen for TMEM16A inhibitor project; shares compounds with ANO1 block; hit rate 2% among 2,300; calcium response (% of ionomycin), % at 10 µM; AID 652231, 2013; Fluo4 calcium mobilization;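 active = duplicate-averaged calcium signal over 20% of the ionomycin maximum, relative to buffer baseline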;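 note: each well's signal is peak minus trough fluorescence divided by its pre-addition baseline; 0% = buffer wells and 100% = ionomycin wells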
YFP-HEK293 quench = iodide YFP quench changes in parental YFP-HEK293, counter-screen for TMEM16A inhibitor project, cell-based; shares compounds with ANO1 block; 2,300 tested, under 10 active; ionomycin; YFP ratio F(max-min)/F0 at 10 µM; AID 652233, 2013;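 active = yellow fluorescent protein signal ratio exceeding the buffer control mean by over 5 SD of those controls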;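 note: ratio is mean of duplicate wells from kinetic YFP trace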
ClC-1 rat inh = ClC-1 chloride channel inhibition, selectivity assay for TMEM16A inhibitor project, cell-based, voltage-dependent ClC-1. shares compounds with ANO1 block. CHO ClC-1-YFP, iodide influx fluorescence quench; iodide control reads 0, buffer control 100. ratio percent, % at 10 µM. 2,300 tested, under 10 active. AID 652236, 2013;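 active = duplicate-mean ratio percent above the mean of iodide-only control wells, which defines zero, plus 5 of their SD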;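 note: higher percent means stronger block of ClC-1 iodide influx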
Numbers without * were called inactive; i = inactive; . = no result given.

SMILES	ANO1 activ	PP1 counter	FID counter	ANO1 block	PP5 inh	PREPL inh	TMEM16A reconf	HEK293 Ca mobil	YFP-HEK293 quench	ClC-1 rat inh
CN1C(=O)c2ccccc2NC(=O)[C@]12O[C@@H]2c1cccc(O)c1	i	-5.5	.	i	2.2	14.2	i	i	-0.55	-8.5
c1ccc(Cn2ccc(-c3cnc(-c4ccccc4)s3)n2)cc1	i	0.1	-12.7	100*	3.5	-29.6	45.0%*	i	-0.936	-11.0
Cc1c(C(=O)Nc2nonc2-c2ccc(F)cc2)oc2ccc(F)cc12	i	4.4	-22.1	25*	2.7	-3.9	40.0%*	i	-0.882	-15.5
CCc1ccc2c(CN(CC)Cc3nc4ccccc4c(=O)[nH]3)cc(=O)oc2c1	i	-1.3	-23.2	25*	1.0	-16.2	i	i	-0.927	1.0
CCN1C(N(C)CCc2cccs2)=N[C@@H](c2ccccc2)C(C(=O)OC)=C1C	i	-6.0	3.9	i	0.2	5.0	.	.	.	.
COc1ccc(C(=O)C2CCN(S(=O)(=O)c3ccc4c(c3)OCCO4)CC2)cc1	i	-1.1	-16.8	100*	5.2	-7.5	22.5%*	i	-0.678	-6.0
CCOc1ccc(N(C)Cc2cc(=O)oc3ccc(OCC)cc23)cc1	i	.	-21.5	i	.	.	.	.	.	.
O=C(c1cc2c(F)cccc2s1)N1CCCC1	i	-0.9	-3.0	i	-0.1	-6.9	.	.	.	.
COc1ccc(OC)c(NC(=S)N2c3ccccc3CC2C)c1 (stereo not drawn)	i	0.6	-9.7	i	0.8	4.5	.	.	.	.
Nc1ccccc1-c1ccccc1N	i	-1.2	9.6	i	-1.2	4.2	.	.	.	.
O=C(CN1C(=O)c2cccc3cccc1c23)N1CCc2ccccc2C1	i	1.1	-27.9	i	2.4	-17.3	.	.	.	.
CC(C)Cn1c(N)c(C(=O)CSc2nnc(C3CC3)n2C2CC2)c(=O)n(C)c1=O	i	.	.	.	.	.	.	.	.	.
C/C(N)=C(/C#N)C(=O)COC(=O)C1CCC(C(C)(C)C)CC1 (stereo not drawn)	i	-0.1	-19.1	25*	5.6	-3.2	28.0%*	i	-1.04	-41.0
Cc1nc(NCc2ccc3c(c2)OCO3)c2oc3ccccc3c2n1	i	0.4	-21.7	25*	2.8	-1.9	i	i	-1.17	-4.0
Cc1ccc(NC(=O)C2=CCN(S(=O)(=O)c3ccc(F)cc3)CC2)c(C)c1	i	-1.8	-4.4	100*	0.0	-4.6	i	i	-0.905	-0.5
Cc1cc(C)c(S(=O)(=O)NCc2ccncc2)c(C)c1	i	0.5	-2.1	100*	-0.3	-11.3	30.0%*	i	-0.861	-16.0
CC1=CC(C)(C)N(C(=O)c2ccc(F)cc2)c2cc3c(cc21)OCO3	i	1.4	-7.2	100*	1.1	5.9	58.0%*	i	-0.999	-13.0
CCn1c(=O)cc(OCC(=O)O)c2ccccc21	i	-2.1	5.2	i	-0.3	0.1	.	.	.	.
O=C(O)c1ccc(NC2=C/C(=N/S(=O)(=O)c3ccccc3)c3ccccc3C2=O)cc1	i	.	-24.6	.	.	.	.	.	.	.
O=C(C[C@H]1C/C=C\CC[C@H](Cc2ccc(F)cc2)C(=O)OCCNC1=O)NCCO	i	.	.	.	.	1.3	.	.	.	.
Oc1c(C=Nc2ccccc2)sc2ccccc12	i	1.9	2.8	i	-0.7	-5.1	.	.	.	.
O=S(=O)(c1ccccc1)N1N=C(c2ccccc2)CC1c1ccco1 (stereo not drawn)	.	-2.6	-16.4	i	2.1	-1.9	.	.	.	.
CCOC(=O)C1(CCOc2ccccc2)CCN(Cc2cccc(OC)c2)CC1	i	1.9	6.0	i	1.4	-62.9	.	.	.	.
Cc1cccc(C)c1NC(=O)CN1C(=O)CCSc2ccc(S(=O)(=O)N3CCCC3)cc21	i	2.3	-46.5	i	1.0	1.9	.	.	.	.
O=C(Nc1ccc(S(=O)(=O)N2CCCC2)cc1)c1ccc(OCC2CCCO2)cc1 (stereo not drawn)	i	1.6	-24.5	25*	1.2	9.7	20.0%*	i	-0.977	-8.0
SMILES	ANO1 activ	PP1 counter	FID counter	ANO1 block	PP5 inh	PREPL inh	TMEM16A reconf	HEK293 Ca mobil	YFP-HEK293 quench	ClC-1 rat inh
COc1ccc(C(CCN2CCN(c3ccccc3)CC2)c2c(O)cc(OC)cc2OC)cc1 (stereo not drawn)	i	-0.7	.	i	6.6	-17.7	.	.	.	.
N#C/C(=C(\O)Cc1ccccc1)c1nc2ccccc2[nH]1	i	-1.8	1.9	i	-1.2	7.1	.	.	.	.
CC(c1ccco1)N(C(=O)CSc1ccc(Br)cc1)c1ccccn1 (stereo not drawn)	i	-0.9	-30.1	100*	0.3	15.1	17.5%*	i	-1.25	-13.5
COc1ccc(NC(=O)CN(c2cc(C)cc(C)c2)S(=O)(=O)c2c(C)noc2C)cc1	i	-1.4	-9.3	100*	4.5	5.2	i	i	-1.14	0.5
O=c1c2cc(Cl)ccc2nc(-c2ccc([N+](=O)[O-])cc2)n1O	i	9.1	-3.0	i	-1.1	6.4	.	.	.	.
O=C(NCC1OCCc2ccccc21)c1cc(COc2c(F)cccc2F)on1 (stereo not drawn)	i	-0.1	-13.4	i	2.8	10.7	.	.	.	.
CC(Oc1ccc(Cl)cc1)C(=O)NCCN1C(=O)S/C(=C\c2cccnc2)C1=O (stereo not drawn)	i	-0.2	-15.6	25*	-0.5	20.3	55.0%*	i	-0.823	-3.0
